Data: the supplement of paper PMC10849652
Targets with a hit are over-represented here; the source holds about 7,900 in all. About 0.6% of all pairs of compound and target were hits.

Compound: c1cn2cc(-c3ccc4cn[nH]c4c3)nc(Nc3ccc(N4CCOCC4)cc3)c2n1 [entospletinib]
Assay: log2 fold change, soluble protein after heating vs DMSO (PISA); higher = thermal stabilisation; K562 cells, 10 uM, 30 min; active = over 0.2 and 3.5 SD of the protein, either way, in both replicates (recomputed)
Outline: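 K562 cells at 2×10^6 cells/mL were treated with 10 μM compound for 30 min. Aliquots were heated for 3 min across 48°C-58°C, pooled, and extracted in PBS with 0.5% NP-40 at 4°C; soluble protein was the supernatant after 21,000xg for 90 min. Soluble protein was quantified by TMTpro 16plex LC-MS/MS with channel sums equalised, and reported as log2 fold change in thermal stability against DMSO controls, with values from duplicates.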

UniProt P36969, sequence (P36969 whole entry, looked up): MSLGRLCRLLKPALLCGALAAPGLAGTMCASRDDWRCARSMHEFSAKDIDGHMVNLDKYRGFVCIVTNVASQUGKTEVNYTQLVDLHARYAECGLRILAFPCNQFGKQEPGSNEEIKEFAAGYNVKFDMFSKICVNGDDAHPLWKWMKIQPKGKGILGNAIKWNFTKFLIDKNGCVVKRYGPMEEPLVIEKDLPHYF
UniProt Q9Y5Q8, sequence (Q9Y5Q8 whole entry, looked up): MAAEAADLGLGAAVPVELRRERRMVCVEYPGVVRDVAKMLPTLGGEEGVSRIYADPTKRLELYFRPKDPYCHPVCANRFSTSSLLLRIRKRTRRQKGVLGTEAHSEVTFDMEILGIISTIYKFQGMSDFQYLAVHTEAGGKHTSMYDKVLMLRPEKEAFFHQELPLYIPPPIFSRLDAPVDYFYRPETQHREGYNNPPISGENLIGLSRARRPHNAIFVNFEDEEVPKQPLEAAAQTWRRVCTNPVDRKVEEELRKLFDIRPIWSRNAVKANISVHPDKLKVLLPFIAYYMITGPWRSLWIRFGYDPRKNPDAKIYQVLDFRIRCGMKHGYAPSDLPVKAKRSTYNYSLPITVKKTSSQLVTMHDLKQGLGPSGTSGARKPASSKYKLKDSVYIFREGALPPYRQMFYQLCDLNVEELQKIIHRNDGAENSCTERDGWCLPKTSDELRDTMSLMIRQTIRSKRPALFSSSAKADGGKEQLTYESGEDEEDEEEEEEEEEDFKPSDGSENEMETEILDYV
UniProt Q9UK99, sequence (Q9UK99 whole entry, looked up): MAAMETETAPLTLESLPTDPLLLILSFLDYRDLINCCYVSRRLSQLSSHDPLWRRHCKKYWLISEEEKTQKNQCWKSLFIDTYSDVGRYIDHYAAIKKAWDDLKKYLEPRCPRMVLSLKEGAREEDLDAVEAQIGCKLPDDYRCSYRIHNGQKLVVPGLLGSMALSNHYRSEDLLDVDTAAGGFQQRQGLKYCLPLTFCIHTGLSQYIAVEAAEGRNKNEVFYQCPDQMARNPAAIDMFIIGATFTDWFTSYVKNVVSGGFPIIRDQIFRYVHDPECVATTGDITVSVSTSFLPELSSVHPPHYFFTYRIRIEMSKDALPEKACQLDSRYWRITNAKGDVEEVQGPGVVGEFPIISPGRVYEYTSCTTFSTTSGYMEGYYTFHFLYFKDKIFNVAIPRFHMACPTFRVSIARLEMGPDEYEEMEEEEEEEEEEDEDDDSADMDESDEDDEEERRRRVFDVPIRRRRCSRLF
UniProt Q92769, sequence (Q92769 whole entry, looked up): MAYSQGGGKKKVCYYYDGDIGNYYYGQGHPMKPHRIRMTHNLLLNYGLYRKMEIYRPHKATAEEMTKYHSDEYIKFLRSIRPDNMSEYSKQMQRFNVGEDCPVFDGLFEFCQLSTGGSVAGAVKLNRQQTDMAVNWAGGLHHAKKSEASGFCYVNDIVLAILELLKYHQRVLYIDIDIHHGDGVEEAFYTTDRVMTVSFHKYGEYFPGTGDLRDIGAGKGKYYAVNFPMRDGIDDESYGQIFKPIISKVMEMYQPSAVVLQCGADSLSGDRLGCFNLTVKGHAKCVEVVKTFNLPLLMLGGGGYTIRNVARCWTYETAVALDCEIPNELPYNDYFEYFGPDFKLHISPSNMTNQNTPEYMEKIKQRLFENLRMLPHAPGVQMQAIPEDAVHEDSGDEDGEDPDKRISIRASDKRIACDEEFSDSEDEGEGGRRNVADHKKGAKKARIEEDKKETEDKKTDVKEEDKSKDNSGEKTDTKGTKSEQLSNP
UniProt O00291, sequence (O00291 whole entry, looked up): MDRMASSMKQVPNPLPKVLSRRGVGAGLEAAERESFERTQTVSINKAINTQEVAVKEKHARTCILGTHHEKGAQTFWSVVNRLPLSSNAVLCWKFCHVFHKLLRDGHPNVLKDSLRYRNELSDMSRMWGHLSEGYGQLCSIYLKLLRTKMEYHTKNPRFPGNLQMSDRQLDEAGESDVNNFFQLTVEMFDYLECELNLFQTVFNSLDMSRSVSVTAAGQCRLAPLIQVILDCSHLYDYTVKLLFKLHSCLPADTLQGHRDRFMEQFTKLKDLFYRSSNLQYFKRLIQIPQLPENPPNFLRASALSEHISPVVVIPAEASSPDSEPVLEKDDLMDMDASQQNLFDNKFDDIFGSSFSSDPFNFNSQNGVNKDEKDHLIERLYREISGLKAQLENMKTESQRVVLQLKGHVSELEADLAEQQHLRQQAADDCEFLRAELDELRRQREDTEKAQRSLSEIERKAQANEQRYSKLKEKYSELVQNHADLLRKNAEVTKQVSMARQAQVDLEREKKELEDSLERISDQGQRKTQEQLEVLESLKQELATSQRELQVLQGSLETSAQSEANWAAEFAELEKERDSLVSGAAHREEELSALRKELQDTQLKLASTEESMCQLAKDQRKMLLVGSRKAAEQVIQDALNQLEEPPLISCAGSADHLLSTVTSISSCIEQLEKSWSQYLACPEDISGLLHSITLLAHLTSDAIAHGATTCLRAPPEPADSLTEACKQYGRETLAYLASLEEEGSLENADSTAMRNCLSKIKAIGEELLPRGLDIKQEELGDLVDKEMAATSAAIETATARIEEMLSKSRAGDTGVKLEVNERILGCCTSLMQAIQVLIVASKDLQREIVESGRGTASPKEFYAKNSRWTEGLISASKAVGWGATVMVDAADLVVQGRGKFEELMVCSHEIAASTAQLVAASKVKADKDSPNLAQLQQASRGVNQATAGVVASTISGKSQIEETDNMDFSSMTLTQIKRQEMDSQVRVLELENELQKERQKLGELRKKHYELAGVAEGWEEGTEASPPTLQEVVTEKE
UniProt Q92947, sequence (Q92947 whole entry, looked up): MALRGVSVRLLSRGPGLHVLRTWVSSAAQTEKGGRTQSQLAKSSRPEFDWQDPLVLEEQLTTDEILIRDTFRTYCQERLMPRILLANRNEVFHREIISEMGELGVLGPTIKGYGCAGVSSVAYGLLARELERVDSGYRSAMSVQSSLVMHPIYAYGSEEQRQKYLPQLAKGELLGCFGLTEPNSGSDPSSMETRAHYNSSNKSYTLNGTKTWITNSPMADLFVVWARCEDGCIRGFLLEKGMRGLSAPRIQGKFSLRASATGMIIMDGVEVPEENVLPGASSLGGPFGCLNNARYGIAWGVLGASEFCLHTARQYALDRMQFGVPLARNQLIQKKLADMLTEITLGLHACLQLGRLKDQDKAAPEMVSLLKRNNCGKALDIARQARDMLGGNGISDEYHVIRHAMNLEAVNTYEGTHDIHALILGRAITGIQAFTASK
UniProt P05362, sequence (P05362 whole entry, looked up): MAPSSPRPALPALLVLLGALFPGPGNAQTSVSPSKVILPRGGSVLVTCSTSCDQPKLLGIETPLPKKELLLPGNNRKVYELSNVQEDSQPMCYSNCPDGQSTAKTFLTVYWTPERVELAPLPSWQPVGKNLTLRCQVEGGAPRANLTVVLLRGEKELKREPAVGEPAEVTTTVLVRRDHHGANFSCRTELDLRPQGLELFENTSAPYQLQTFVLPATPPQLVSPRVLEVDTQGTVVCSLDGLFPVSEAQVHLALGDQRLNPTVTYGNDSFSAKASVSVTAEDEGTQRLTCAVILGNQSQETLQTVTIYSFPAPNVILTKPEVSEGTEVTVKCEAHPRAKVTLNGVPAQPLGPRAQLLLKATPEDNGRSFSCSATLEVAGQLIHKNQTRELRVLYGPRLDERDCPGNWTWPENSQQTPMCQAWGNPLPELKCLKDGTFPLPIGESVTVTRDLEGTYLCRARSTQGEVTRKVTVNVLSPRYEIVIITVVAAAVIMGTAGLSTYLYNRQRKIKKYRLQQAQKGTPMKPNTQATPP
UniProt Q7Z4V5, sequence (Q7Z4V5 whole entry, looked up): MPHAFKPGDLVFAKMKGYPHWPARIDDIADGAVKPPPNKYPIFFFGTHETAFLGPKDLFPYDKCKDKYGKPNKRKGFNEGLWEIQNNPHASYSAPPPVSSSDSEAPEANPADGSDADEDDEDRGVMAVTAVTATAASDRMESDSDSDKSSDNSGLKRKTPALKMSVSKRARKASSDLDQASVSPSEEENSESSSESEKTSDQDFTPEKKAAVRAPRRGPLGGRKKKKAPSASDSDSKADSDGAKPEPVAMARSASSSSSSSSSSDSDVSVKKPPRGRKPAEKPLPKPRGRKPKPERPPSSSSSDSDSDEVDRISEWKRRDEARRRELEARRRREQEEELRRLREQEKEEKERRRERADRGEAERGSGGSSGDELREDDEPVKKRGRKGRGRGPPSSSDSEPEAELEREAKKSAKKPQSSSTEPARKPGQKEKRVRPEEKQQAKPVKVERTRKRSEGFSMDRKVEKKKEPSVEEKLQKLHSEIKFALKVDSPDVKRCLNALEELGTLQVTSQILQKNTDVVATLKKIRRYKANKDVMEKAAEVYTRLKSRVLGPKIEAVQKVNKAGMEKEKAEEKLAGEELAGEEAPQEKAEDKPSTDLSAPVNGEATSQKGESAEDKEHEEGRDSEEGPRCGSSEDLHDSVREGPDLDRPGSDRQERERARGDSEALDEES
UniProt Q9Y324, sequence (Q9Y324 whole entry, looked up): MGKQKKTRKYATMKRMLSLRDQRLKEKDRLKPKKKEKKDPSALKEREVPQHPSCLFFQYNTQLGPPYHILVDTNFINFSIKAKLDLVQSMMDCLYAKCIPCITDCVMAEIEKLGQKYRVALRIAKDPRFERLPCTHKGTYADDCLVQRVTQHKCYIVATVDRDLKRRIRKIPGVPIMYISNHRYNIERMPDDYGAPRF
UniProt Q00403, sequence (Q00403 whole entry, looked up): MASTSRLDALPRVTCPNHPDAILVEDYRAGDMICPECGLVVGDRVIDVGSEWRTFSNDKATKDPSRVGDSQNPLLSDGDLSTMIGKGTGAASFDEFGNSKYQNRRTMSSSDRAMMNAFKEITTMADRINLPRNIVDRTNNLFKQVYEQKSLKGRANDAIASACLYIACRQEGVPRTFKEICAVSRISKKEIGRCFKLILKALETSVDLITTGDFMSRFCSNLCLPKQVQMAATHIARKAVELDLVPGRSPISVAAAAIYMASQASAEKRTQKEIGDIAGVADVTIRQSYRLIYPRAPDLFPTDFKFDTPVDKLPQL

log2 fold change, inactive:
HSD17B12 (UniProt Q53GQ0) -0.015, GTF3C5 isoform 3 (UniProt Q9Y5Q8) 0.226, GTF3A (UniProt Q92664) 0.033, GTF3C4 (UniProt Q9UKN8) -0.052, GPX4 (UniProt P36969) 0.02, GCDH (UniProt Q92947) -0.026, HBQ1 (UniProt P09105) 0.001, H2AZ1 (UniProt P0C0S5) -0.001, FBXO3 (UniProt Q9UK99) 0.013, IGF2BP2 (UniProt Q9Y6M1) 0.24, HDAC2 (UniProt Q92769) 0, GLB1 (UniProt P16278) 0.022, GABPA (UniProt Q06546) -0.01, FUBP3 (UniProt Q96I24) 0.022, FCF1 (UniProt Q9Y324) -0.269, GTF2B (UniProt Q00403) -0.04, HAX1 (UniProt O00165) 0.028, HDGFL2 (UniProt Q7Z4V5) -0.008, GMEB1 (UniProt Q9Y692) -0.027, HIP1 (UniProt O00291) -0.04, ICAM1 (UniProt P05362) -0.007, HIST2H3A (UniProt Q71DI3) -0.078, FBXO7 (UniProt Q9Y3I1) -0.009, GLUL (UniProt P15104) -0.019
